Reference: PubChem BioAssay AID1159580 (chemical genetic matrix, 2015)
“And” between values parts separate entries of the source, which are not always exact repeats. Equal entries are not always repeated. Among all 5,500 compounds or so, about 2,000 (36%) were called active. Another 18% or so got no clear call; they are omitted. Cut-off read from the data, not from the text of the source: active = normalized growth mostly below about 0.91 (no sharp cut-off); inconclusive = no clear call, values can overlap the other calls; inactive = mostly above about 0.92. This is one part of the list.

Assay: chemical genetic growth profiling, strain panel (AID 1159580);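 note: tested at 20 µM; growth read once vehicle control cultures reached saturation at 30 °C; 1 = growth at the plate median or of vehicle wells; lower values mean less growth of the strain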
Settings: S. cerevisiae deletion strains, growth OD

Measured: normalized growth

O=c1ccc2cc(O)c(O)cc2o1
inactive: locus YAL013W, strain DEP1, stronger effect = lower value 1.01 | locus YAL021C, strain ccr4, stronger effect = lower value 1.01 | locus YAL026C, strain drs2, stronger effect = lower value 0.992 | locus YAL030W, strain snc1, stronger effect = lower value 1.03 | locus YBL061C, strain skt5, stronger effect = lower value 1 | locus YBR009C, strain hhf1, stronger effect = lower value 1.03 | locus YBR021W, strain FUR4, stronger effect = lower value 0.974 | locus YBR023C, strain chs3, stronger effect = lower value 1 | locus YBR171W, strain sec66, stronger effect = lower value 1 | locus YBR229C, strain ROT2, stronger effect = lower value 1.01 | locus YBR231C, strain swc5, stronger effect = lower value 0.966 | locus YBR279W, strain paf1, stronger effect = lower value 1.01 | locus YCL011C, strain gbp2, stronger effect = lower value 1.03 | locus YCL016C, strain dcc1, stronger effect = lower value 1 | locus YCL029C, strain bik1, stronger effect = lower value 0.989 | locus YCL061C, strain MRC1, stronger effect = lower value 1 | locus YCL069W, strain vba3, stronger effect = lower value 0.999 | locus YCR088W, strain abp1, stronger effect = lower value 1.01 | locus YDL005C, strain med2, stronger effect = lower value 1.02 | locus YDL035C, strain GPR1, stronger effect = lower value 0.999 | locus YDL040C, strain nat1, stronger effect = lower value 1.02 | locus YDL074C, strain BRE1, stronger effect = lower value 1 | locus YDL101C, strain DUN1, stronger effect = lower value 1.01 | locus YDL185W, strain tfp1, stronger effect = lower value 0.987 | locus YDL192W, strain arf1, stronger effect = lower value 0.991 | locus YDR001C, strain nth1, stronger effect = lower value 0.994 | locus YDR069C, strain doa4, stronger effect = lower value 1.03 | locus YDR101C, strain arx1, stronger effect = lower value 0.98 | locus YDR137W, strain rgp1, stronger effect = lower value 0.913 | locus YDR159W, strain sac3, stronger effect = lower value 0.968 | locus YDR162C, strain NBP2, stronger effect = lower value 1.01 | locus YDR195W, strain ref2 1.01 | locus YDR297W, strain sur2, stronger effect = lower value 1.01 | locus YDR318W, strain mcm21, stronger effect = lower value 0.996 | locus YDR334W, strain swr1, stronger effect = lower value 1 | locus YDR335W, strain msn5, stronger effect = lower value 0.99 | locus YDR388W, stronger effect = lower value 0.996 | locus YDR392W, strain spt3, stronger effect = lower value 1.01 | locus YDR502C, strain sam2, stronger effect = lower value 0.997 | locus YEL003W, strain gim4, stronger effect = lower value 1.03 | locus YEL037C, strain rad23, stronger effect = lower value 1 | locus YEL061C, strain CIN8 (second series), stronger effect = lower value 0.997 | locus YEL061C, strain CIN8, stronger effect = lower value 1.01 | locus YER015W, strain faa2, stronger effect = lower value 0.993 | locus YER016W, strain bim1, stronger effect = lower value 0.975 | locus YER110C, stronger effect = lower value 0.991 | locus YER111C, strain swi4, stronger effect = lower value 0.99 | locus YER155C, strain BEM2 (second series), stronger effect = lower value 1.1 | locus YER155C, strain BEM2, stronger effect = lower value 1 | locus YER167W, strain BCK2, stronger effect = lower value 1.01 | locus YFR010W, strain ubp6, stronger effect = lower value 1 | locus YGL078C, strain dbp3, stronger effect = lower value 0.984 | locus YGL086W, strain mad1, stronger effect = lower value 0.987 | locus YGL167C, strain pmr1, stronger effect = lower value 0.998 | locus YGL173C, strain kem1, stronger effect = lower value 0.975 | locus YGL227W, strain vid30, stronger effect = lower value 0.999 | locus YGL240W, strain doc1, stronger effect = lower value 1.05 | locus YGL248W, strain PDE1, stronger effect = lower value 1.01 | locus YGL253W, strain hxk2, stronger effect = lower value 0.984 | locus YGR078C, strain PAC10, stronger effect = lower value 1.01 | locus YGR135W, strain pre9, stronger effect = lower value 0.987 | locus YGR252W, strain gcn5, stronger effect = lower value 0.942 | locus YHR013C, strain ard1, stronger effect = lower value 1.01 | locus YHR027C, strain rpn1, stronger effect = lower value 0.973 | locus YHR030C, strain SLT2, stronger effect = lower value 1.01 and 0.971 | locus YHR079C, strain IRE1 (second series), stronger effect = lower value 0.99 | locus YHR079C, strain IRE1, stronger effect = lower value 0.976 | locus YHR094C, strain hxt1, stronger effect = lower value 0.996 | locus YHR129C, strain ARP1, stronger effect = lower value 1.01 | locus YHR142W, strain chs7, stronger effect = lower value 0.979 | locus YHR200W, strain rpn10, stronger effect = lower value 0.99 | locus YIL066C, strain RNR3, stronger effect = lower value 1.01 | locus YIL073C, strain SPO22, stronger effect = lower value 0.976 | locus YIL125W, strain kgd1, stronger effect = lower value 0.984 | locus YIR030C, strain dcg1, stronger effect = lower value 0.996 | locus YJL092W, strain hpr5, stronger effect = lower value 1.01 | locus YJL095W, strain BCK1 (second series), stronger effect = lower value 1.02 | locus YJL095W, strain BCK1, stronger effect = lower value 1.02 and 0.993 | locus YJL115W, strain asf1, stronger effect = lower value 1.01 | locus YJL129C, strain trk1, stronger effect = lower value 0.973 | locus YJL134W, strain LCB3, stronger effect = lower value 1.02 | locus YJL154C, strain vps35, stronger effect = lower value 1.01 | locus YJL164C, strain tpk1, stronger effect = lower value 1.02 | locus YJL166W, strain qcr8, stronger effect = lower value 1.02 | locus YJL168C, strain set2, stronger effect = lower value 0.985 | locus YJL187C, strain SWE1 (second series), stronger effect = lower value 1.02 | locus YJR043C, strain POL32, stronger effect = lower value 1.02 | locus YJR066W, strain TOR1, stronger effect = lower value 0.978 | locus YKL009W, strain mrt4, stronger effect = lower value 1.01 | locus YKL068W, stronger effect = lower value 1 | locus YKL085W, strain MDH1 (second series), stronger effect = lower value 1 | locus YKL085W, strain MDH1, stronger effect = lower value 1 | locus YKL160W, strain elf1, stronger effect = lower value 0.961 | locus YKL190W, strain CNB1, stronger effect = lower value 1.01 | locus YKR001C, strain vps1, stronger effect = lower value 0.953 | locus YKR026C, strain gcn3, stronger effect = lower value 0.997 | locus YKR091W, strain srl3, stronger effect = lower value 1 | locus YLL001W, strain dnm1, stronger effect = lower value 1.02 | locus YLL026W, stronger effect = lower value 0.999 | locus YLL041C, strain sdh2, stronger effect = lower value 0.995 | locus YLR027C, strain aat2, stronger effect = lower value 1 | locus YLR039C, strain RIC1, stronger effect = lower value 1 | locus YLR058C, strain SHM2, stronger effect = lower value 1.02 | locus YLR102C, strain apc9, stronger effect = lower value 0.987 | locus YLR113W, strain HOG1, stronger effect = lower value 0.957 | locus YLR221C, strain rsa3, stronger effect = lower value 1.02 | locus YLR258W, strain gsy2, stronger effect = lower value 0.994 | locus YLR262C, strain YPT6 (second series), stronger effect = lower value 1.05 | locus YLR262C, strain YPT6, stronger effect = lower value 1.01 | locus YLR268W, strain sec22, stronger effect = lower value 0.972 | locus YLR320W, strain mms22, stronger effect = lower value 1.04 | locus YLR330W, strain CHS5, stronger effect = lower value 1.02 | locus YLR342W, strain FKS1 (second series), stronger effect = lower value 0.965 | locus YLR342W, strain FKS1, stronger effect = lower value 1.02 | locus YLR357W, strain rsc2, stronger effect = lower value 0.994 | locus YLR370C, strain arc18, stronger effect = lower value 1.01 | locus YLR371W, strain rom2, stronger effect = lower value 0.982 | locus YLR384C, strain iki3, stronger effect = lower value 1 | locus YLR418C, strain cdc73, stronger effect = lower value 0.953 | locus YML016C, strain PPZ1, stronger effect = lower value 1.02 | locus YML032C, strain rad52, stronger effect = lower value 1 | locus YML120C, strain ndi1, stronger effect = lower value 1.01 | locus YML124C, strain tub3, stronger effect = lower value 0.996 | locus YMR058W, strain fet3, stronger effect = lower value 0.97 | locus YMR078C, strain ctf18, stronger effect = lower value 0.989 | locus YMR125W, strain sto1, stronger effect = lower value 1.02 | locus YMR129W, stronger effect = lower value 1 | locus YMR205C, strain PFK2, stronger effect = lower value 1.02 | locus YMR223W, strain ubp8, stronger effect = lower value 0.985 | locus YMR231W, strain pep5, stronger effect = lower value 1 | locus YMR263W, strain SAP30, stronger effect = lower value 1 | locus YMR307W, strain GAS1, stronger effect = lower value 0.983 | locus YNL067W, strain RPL9B, stronger effect = lower value 0.989 | locus YNL071W, strain lat1, stronger effect = lower value 1.01 | locus YNL183C, strain NPR1, stronger effect = lower value 0.921 | locus YNL209W, strain ssb2, stronger effect = lower value 1 | locus YNL233W, strain BNI4, stronger effect = lower value 1.01 | locus YNL248C, strain rpa49, stronger effect = lower value 1.03 | locus YNL250W, strain rad50, stronger effect = lower value 1.01 | locus YNL271C, strain bni1, stronger effect = lower value 0.99 | locus YNL298W, strain CLA4, stronger effect = lower value 0.994 | locus YNL307C, strain MCK1, stronger effect = lower value 0.984 | locus YNL322C, strain KRE1 (second series), stronger effect = lower value 1 | locus YNL322C, strain KRE1, stronger effect = lower value 1.01 | locus YNR049C, strain mso1, stronger effect = lower value 1.01 | locus YNR052C, strain pop2, stronger effect = lower value 0.983 | locus YOL006C, strain TOP1, stronger effect = lower value 1.01 | locus YOL012C, strain htz1 0.571 | locus YOL147C, strain pex11, stronger effect = lower value 0.997 | locus YOR001W, strain rrp6, stronger effect = lower value 1.03 | locus YOR061W, strain CKA2, stronger effect = lower value 1.02 | locus YOR069W, strain VPS5, stronger effect = lower value 1.01 | locus YOR070C, strain gyp1, stronger effect = lower value 1 | locus YOR080W, strain dia2, stronger effect = lower value 1 | locus YOR083W, strain WHI5, stronger effect = lower value 0.942 | locus YOR106W, strain vam3, stronger effect = lower value 0.913 | locus YOR136W, strain idh2, stronger effect = lower value 0.993 | locus YOR144C, strain elg1, stronger effect = lower value 0.983 | locus YOR184W, strain ser1, stronger effect = lower value 0.992 | locus YOR231W, strain MKK1, stronger effect = lower value 0.98 | locus YOR265W, strain rbl2, stronger effect = lower value 0.989 | locus YOR270C, strain vph1, stronger effect = lower value 1.06 | locus YOR290C, strain snf2, stronger effect = lower value 1 | locus YOR316C, strain cot1, stronger effect = lower value 0.998 | locus YPL051W, strain arl3, stronger effect = lower value 1 | locus YPL055C, strain LGE1, stronger effect = lower value 0.99 | locus YPL078C, strain atp4, stronger effect = lower value 0.986 | locus YPL106C, strain sse1, stronger effect = lower value 0.983 | locus YPL240C, strain hsp82, stronger effect = lower value 1 | locus YPL256C, strain CLN2, stronger effect = lower value 1 | locus YPR119W, strain clb2, stronger effect = lower value 0.994 | locus YPR141C, strain kar3, stronger effect = lower value 0.993 | locus YPR163C, strain tif3, stronger effect = lower value 1 | locus YPR167C, strain met16, stronger effect = lower value 0.993 | strain wtn01, stronger effect = lower value 0.979
